# Measured values taken from PubChem BioAssay AID2314 (National Center for Advancing Translational Sciences (NCATS), 2010).
# In all, about 300,000 compounds went through this assay and about 37,000 (12%) were called active. No stated cut-off is given here; in the data, active means max response mostly above about 13% (no sharp cut-off); inactive means mostly below about 14%. Shown is part of a subset that was picked to be rich in actives.
# Test: Cycloheximide Counterscreen for Small Molecule Inhibitors of Shiga Toxin; further: read at 38.3 µM for the half of the compounds with a filed dose; 0% is about no effect
# Conditions: cell reporter, cycloheximide protein synthesis inhibition counterscreen; stronger effect = higher value
row,SMILES,max response
1,CC1CCCCC1NC(=O)c1cn(C)c2ccc(S(=O)(=O)N3CCOCC3)cc2c1=O (stereo not drawn),1.03% (inactive)
2,CCCCC(CC)CNCc1cccn1CCN1CCOCC1 (stereo not drawn),-0.53% (inactive)
3,CCOc1ccccc1NC(=S)N1CCN(c2cccc(C)c2C)CC1,-1.77% (inactive)
4,Brc1ccc(Nc2c3c(nc4ncnn24)CCC3)cc1,-7.39% (inactive)
5,O=C(Cc1ccc(-c2ccccc2)cc1)NC(c1ccccc1)c1ccccc1,1.24% (inactive)
6,COC(=O)c1c(C)oc(C)c1S(=O)(=O)Nc1ccc(C(C)C)cc1,-1.83% (inactive)
7,CCCCNC(=O)CSc1nc2ccc(NC(=O)CSc3nnc(COc4ccccc4C)n3C)cc2s1,5.25% (inactive)
8,c1coc(CNc2ncnc3ccccc23)c1,-1.39% (inactive)
9,CN1CCN(c2ccc(NC(=O)c3ccc4c(c3)OCCO4)cc2Cl)CC1,39.3% (active)
10,COc1ccc(C(=O)O/N=C(\N)c2ccccn2)cc1[N+](=O)[O-],59.4% (active)
11,CCOC(=O)C(C)n1cnc2sc(C)c(C)c2c1=O (stereo not drawn),-0.534% (inactive)
12,CC(=O)c1cnc(SCCN2C(=O)c3ccccc3C2=O)nc1C,6.2% (inactive)
13,O=C(NCC(=O)N1CCN(c2ccccc2F)CC1)c1cccs1,23.4% (active)
14,O=C(Nc1ccccc1F)c1ccc(Cn2cc(Br)cn2)cc1,27.6% (active)
15,NC(=O)C1CCN(Cc2nc3c(Br)cc(Br)cc3c(=O)[nH]2)CC1,4.18% (inactive)
16,COc1cccc(C(=O)c2cc3ccc(O)cc3oc2=O)c1,7.25% (inactive)
17,CCNCc1cc2cc(C)ccc2[nH]c1=O,4.83% (inactive)
18,Cn1c(SCC(=O)N2CCOCC2)nnc1-c1ccc2ncccc2c1,-0.963% (inactive)
19,CN1CCC(=O)N([C@H](CO)Cc2ccccc2)CC1,1.38% (inactive)
20,Oc1ccc(/C=N/NC2=NCCCCC2)c(O)c1,42% (active)
21,CCN(c1ccc2c(c1)OCO2)S(=O)(=O)c1cc(Br)cc2c1N(C(=O)C1CC1)CC2,10.1% (inactive)
22,CC(=O)Nc1ccc(S(=O)(=O)N2CCC(NC(=O)c3ccccc3)CC2)cc1,-2% (inactive)
23,Cc1cccc(OCCNC(=S)NC(=O)c2cccnc2)c1,-2.88% (inactive)
24,Cc1noc(C)c1CSCC(=O)N(CCC(C)C)c1c(N)n(Cc2ccccc2)c(=O)[nH]c1=O,-1.36% (inactive)
25,Cc1cccc(C)c1NC(=O)COC(=O)c1ccccc1O,-0.421% (inactive)
26,CCc1cc(=O)oc2cc(C)cc(OCC(=O)N3CCC[C@@H]3C(=O)O)c12,-2.38% (inactive)
27,Cc1cccc(OCC(=O)Nc2ccccc2F)c1,44.1% (active)

row,SMILES,max response
1,Nc1nnnn1/N=C/c1cccc(Br)c1,-1.37% (inactive)
2,CCC(C)(C)c1ccc(OCC(=O)N(C)C)c(C(C)(C)CC)c1,-3.16% (inactive)
3,CN(Cc1ccccc1)c1nc2c(c(=O)[nH]c(=O)n2C)n1CCSc1nc2ccccc2[nH]1,0.491% (inactive)
4,Cc1cc(NC(=O)CSc2nnc(-c3ccc(Cl)s3)o2)no1,5.82% (inactive)
5,CC(C)c1ccc(S(=O)(=O)NC2CCCC2)cc1,-3.21% (inactive)
6,COCCN1C(=O)N(c2ccc(Cl)cc2)C(=O)C1CC(=O)Nc1cc(OC)cc(OC)c1 (stereo not drawn),-0.589% (inactive)
7,Cc1ccc(C(=O)NC2CC(C)(C)NC(C)(C)C2)c(C)c1,-4.92% (inactive)
8,Cc1ccc2[nH]cc(CCNC(=O)C3CCCCC3)c2c1,0.628% (inactive)
9,O=C(c1ccc(Cl)cc1)N1N=C(c2ccccn2)CC1(O)C(F)(F)F (stereo not drawn),-0.573% (inactive)
10,COC(=O)c1ccc(CN2C(=O)NC(c3ccccc3)(c3ccccc3)C2=O)o1,-8.22% (inactive)
11,COc1ccccc1CNC(=O)[C@@H]1CCCN1C(=O)[C@@H]1Cc2ccccc2CN1C(=O)OC(C)(C)C,8.54% (inactive)
12,O=C(Nc1ccc(F)c(Cl)c1)C1CCN(S(=O)(=O)c2cccnc2)CC1,-6.06% (inactive)
13,O=C(c1cc(COc2c(F)cccc2F)on1)N1CCSCC1,54.8% (active)
14,CC(C)(C)C1CCC(C(=O)NCC(c2cccs2)N2CCOCC2)CC1 (stereo not drawn),1.44% (inactive)
15,Cc1cc(C)cc(NS(=O)(=O)Cc2ccccc2)c1,2.71% (inactive)
16,Cc1cc(F)ccc1S(=O)(=O)N1CCCOC1CNC(=O)C(=O)NCCC1=CCCCC1 (stereo not drawn),-4.9% (inactive)
17,CCOC(=O)C1=C(O)/C(=C/c2cc(C)n(-c3ccccc3)c2C)N=C1C,10.2% (active)
18,Cc1cc(C(=O)NNC(=S)Nc2ccccc2C)cs1,34.5% (active)
19,O=C(Cc1cccs1)Nc1nnc(C2CC2)s1,8.46% (inactive)
20,CSc1ccc(/C=N\NC(=O)COc2ccc(Cl)cc2Br)cc1,11.1% (inactive)
21,CCN(CC)S(=O)(=O)c1ccc(Cl)c(C(=O)NC(C)C(c2cccs2)N2CCCC2)c1 (stereo not drawn),3.13% (inactive)
22,CN(C(=O)CCN1C(=O)/C(=C/c2ccccc2F)SC1=S)C1CCS(=O)(=O)C1 (stereo not drawn),4.42% (inactive)
23,CCN1CCc2nc(NC(=O)c3cc(F)c(F)cc3Cl)sc2C1,18.8% (active)
24,COc1ccc(C2CC(c3cccs3)=NN2C(=O)CCC(=O)O)cc1OC (stereo not drawn),-0.943% (inactive)
25,Cc1ccc(CS(=O)(=O)CCC(=O)NCc2ccc(F)cc2)cc1,-2.44% (inactive)
26,CSc1ccccc1C(=O)Nc1cccc(C(C)=O)c1,11.9% (inactive)
